According to PubChem BioAssay AID1347416 (National Center for Advancing Translational Sciences (NCATS), 2020):
Among all 4,100 compounds or so, about 1,600 (39%) were called active. About 25% were inconclusive and are not listed. The call rests on the fitted dose curve; in most records, active means well fitted inhibition curve with a large enough effect; inconclusive means small, poorly fitted or top-dose-only effect; inactive means no such curve, though single readings can be large or run the other way. Some of the results follow.

Test: qHTS Validation assay for Inhibitors of Plasmodium falciparum Dd2 growth in vitro; further: nearly all actives have a fitted effect of over 70% in size
Conditions: P. falciparum Dd2 in RBCs, SYBR Green growth, 72 h; series mostly up to 28.7 µM
In short: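 P. falciparum Dd2-infected red blood cells (2.5% hematocrit, 0.3% parasitemia) grown 72 h at 37 °C under 5% O2 with compounds in a titration, 29 uM to 0.5 nM final. Growth read as SYBR Green-1 fluorescence after ~16 h lysis; artesunate 300 nM as positive control.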
Potency means the concentration at half of the fitted maximal effect.

SMILES	Potency
Oc1cc2c(cc1CN1CCN(c3cccc(C(F)(F)F)c3)CC1)CCC2	0.944 µM (active)
COC(=O)[C@H](Cc1ccc(OC)cc1)NC(=O)[C@H]1CN(C(=O)c2ccc(N(C)C)cc2)CCN1C(=O)c1cccs1	0.188 µM (active)
CCOc1ccccc1NC(=O)Nc1ccc2nc(N3CCN(C)CC3)cc(C)c2c1	1.33 µM (active)
COc1cnc(-c2ccccn2)nc1Sc1ccc(Cl)cc1	5.96 µM (active)
Cc1ccsc1C(=O)Nc1cccc(-c2nnc3n2CCCC3)c1	inactive
CCOC(=O)C1CCN(c2cc(=O)n(-c3ccccc3Cl)c(=O)[nH]2)CC1	8.41 µM (active)
Cc1nn(-c2cccc(Br)c2)c(C)c1[C@@H]1C=C[C@@H](NC(=O)c2cccs2)C1	inactive
O=C1NC(=NC2CCCCC2)C2(CCN(Cc3ccc(F)cc3)C2)N1c1cc(F)cc(F)c1 (configuration not stated)	4.22 µM (active)
COc1cnc(-c2ccccn2)nc1NC(C)C	5.31 µM (active)
O=C(NCc1ccco1)c1ccc2c(c1)N(Cc1ccc(F)cc1)C(=O)c1ccccc1S2(=O)=O	inactive
CCc1noc(-c2cn(C3CCN(C(=O)Cc4cccc(OC)c4)CC3)nn2)n1	inactive
COc1ccc2c(c1)c(CN1CCCCCCN(C)C(=O)[C@@H]3CCC[C@@H]31)cn2C	15 µM (active)
CC1=C(C(=O)NCc2ccccn2)C2(CCC(C)CC2)OC1=O (configuration not stated)	inactive
O=C(CCCc1ccccc1)N1CCC[C@H]1c1nc(-c2ccccc2)no1	inactive
COc1ccc(-c2[nH]nc3ncc(-c4ccc([S+](C)(=O)[O-])cc4)nc23)c(C)c1	15.3 µM (active)
COc1ccc(-n2nc(C)c([C@@H]3C=C[C@@H](NCc4ccc(N(C)C)cc4)C3)c2C)cc1	4.33 µM (active)
COc1cccc(NC(=O)CN(C)C(=O)c2oc3c(ccc4ccccc43)c2C)c1	0.75 µM (active)
Cc1ccccc1NC(=O)c1cc2c(-c3ccccc3)nn(-c3ccccc3)c2s1	11.9 µM (active)
CCCCN(CCCC)CC(O)Cn1cc(/C=C/C(=O)c2ccccc2)c2ccccc21 (configuration not stated)	1.68 µM (active)
CCOc1ccc(C2C(C(=O)Nc3ccccc3)=C(C)N=c3s/c(=C/c4cccc(OCC(=O)O)c4)c(=O)n32)cc1 (configuration not stated)	5.31 µM (active)
CCn1nc(C)c(-c2cc(C(=O)N3CCc4nc5cc(-c6ccccc6)[nH]n5c(=O)c4C3)no2)c1C	inactive
CCOC(=O)c1c(N)sc2c1CCN(Cc1ccccc1)C2	5.31 µM (active)
CCC(C)NC(=O)c1ccccc1NC(=O)C1COc2ccccc2O1 (configuration not stated)	10.6 µM (active)

SMILES	Potency
Cc1cn2nc(-c3nc(C4CCCN(C(=O)c5ccc(C)c(F)c5)C4)no3)cc2c(=O)[nH]1 (configuration not stated)	inactive
CN1CC2(CCCN(CC3CC3)C2)c2cc(C(=O)NCCOc3ccccc3)ccc21 (configuration not stated)	17.2 µM (active)
CCn1ncc(Br)c1C(=O)Nc1sc2c(c1C(N)=O)CCC2	inactive
COc1ccc(-c2cc(-c3cccc(OC)c3OC)cn3cncc23)cc1	6.85 µM (active)
Cc1nn(-c2ccccc2)c2c1C(O)n1c(nc3ccccc31)S2 (configuration not stated)	5.31 µM (active)
Cn1c(-n2cccc2)c(-c2c(-c3ccc(F)cc3)[nH]c3c2c(=O)n(C)c(=O)n3C)c(=O)n(C)c1=O	inactive
CCCn1cnnc1CNC(=O)CC1C(=O)NCCN1Cc1ccoc1 (configuration not stated)	inactive
COc1cc2c(cc1OC)CN(C(=O)c1cccs1)CC2	inactive
Cc1nc(-c2ccccn2)nc(N(C)c2ccccc2)c1Cl	5.31 µM (active)
O=C(Nc1ccc(-c2nnc3n2CCCC3)cc1)c1ccc2ccccc2n1	inactive
COc1ccc(C(=O)NCc2nnc3c(-c4nc(C(C)C)no4)cccn23)cc1F	inactive
Cc1ccccc1OCC(=O)Nc1ccccc1C(=O)OCc1cc(=O)n2ccsc2n1	inactive
O=C(COc1ccc(-c2nnc3n2CCCC3)cc1)Nc1cccc(Br)c1	inactive
Nc1cc[n+](CC(=O)c2ccc3c(c2)OCCO3)cc1	13.3 µM (active)
COc1ccc(Nc2cc(C)c3cc(NC(=O)c4cc(OC)cc(OC)c4)ccc3n2)cc1	0.75 µM (active)
O=C(Cn1c(-c2ccccc2)noc1=O)NCc1ccccc1	inactive
N#CC1CCN(C(=O)c2nc(-c3cccc(C(F)(F)F)c3)c3cnccn23)CC1	16.8 µM (active)
Oc1ccc(Cl)cc1CNCc1ccc(C(F)(F)F)cc1	4.22 µM (active)
CC(=O)N1CCCN(C(=O)c2c[nH]c3ncccc23)CC1	inactive
CN(C)c1ccc(C(=O)N[C@H]2CO[C@H]3[C@@H]2OC[C@@H]3n2cc(COc3ccccc3)nn2)cc1	inactive
O=c1[nH]c(C2CCN(S(=O)(=O)c3ccc4c(c3)OCCO4)CC2)nc2c1nnn2Cc1ccc(F)cc1	8.41 µM (active)
CC1=C[C@@H](CNCCN(C)C)[C@H](C(C)C)C[C@H]1Cc1nnc(C(C)(C)C)o1	15.3 µM (active)
O=S(=O)(Cc1ccccc1F)N1CCCC(Cn2c(C3CC3)nc3cccnc32)C1 (configuration not stated)	inactive

SMILES	Potency
c1ccc(-c2noc(-c3ccn4c(CN5CCN(c6ccccn6)CC5)nnc4c3)n2)cc1	inactive
COc1cc2c(cc1OC)C(COc1ccc3c(C)cc(=O)oc3c1)N(C(=O)c1ccccc1C)CC2 (configuration not stated)	15 µM (active)
CC(Oc1ccc(F)cc1)C(=O)Nc1cc(Cl)ccc1-n1cncn1 (configuration not stated)	6.68 µM (active)
N=c1ccn(Cc2ccc(Cl)cc2)cc1	8.41 µM (active)
CN(C)CCN1C(=O)c2oc3ccc(Cl)cc3c(=O)c2C1c1cccc(Br)c1 (configuration not stated)	0.531 µM (active)
COc1ccccc1-c1[nH]nc2ncc(-c3c(C)noc3C)nc12	inactive
CCC(=O)N1CCCCCCNC(=O)[C@@H]2C[C@@H](C(=O)N3CCN(c4ccccn4)CC3)C[C@@H]21	inactive
COc1ccc(OC)c(-n2nnc(-c3nc(-c4cc(OC)c(OC)c(OC)c4)no3)c2C)c1	inactive
CNC(=O)[C@@H]1C[C@@H](n2cc(CN(C)C(=O)c3cc(F)ccc3Cl)nn2)CN1	inactive
C1CCC(CNc2c3c(nc4nnnn24)CCCC3)CC1	13.3 µM (active)
CN(C)CC(O)COc1ccc(C(C)(C)c2ccc(OCC(O)CN(C)C)cc2)cc1 (configuration not stated)	8.41 µM (active)
CN1CCN(c2cc(=O)c3ccnc(N4CCOCC4)c3o2)CC1	inactive
COc1cccc(NC(=O)c2ccc3c(c2)NC(C)(CCCCN2CCOCC2)CO3)c1 (configuration not stated)	inactive
CC1(c2ccccc2)N(Cc2ccccc2)C(=O)OC12CCN(Cc1cccc(O)c1)CC2 (configuration not stated)	8.41 µM (active)
COCCNC(=O)C1COC2(CCN(C(=O)c3ccc(Cl)cc3)CC2)N1C(=O)c1ccccc1C (configuration not stated)	inactive
CC1=C(C(=O)Nc2ccc(C)cc2C)C(c2cc(Br)ccc2F)n2ncc(C(=O)Nc3ccc(C)cc3)c2N1 (configuration not stated)	1.5 µM (active)
O=C(Nc1nc(-c2ccccn2)cs1)c1cccc(S(=O)(=O)N2CCOCC2)c1	5.96 µM (active)
Cc1cc(OCCn2cc(C(=O)c3ccco3)c3ccccc32)ccc1Cl	5.31 µM (active)
N=c1ccn(CC(=O)c2ccc(-c3ccccc3)cc2)cc1	0.944 µM (active)
Cc1ccc(C(=O)N2CCc3cc(CNC(=O)CCc4ccccc4)ccc32)cc1	inactive
Nc1ccc(NC(=O)c2cccc(C(=O)Nc3ccc(N)cc3Cl)c2)c(Cl)c1	inactive
O=C(c1ccco1)N1CCCN(c2cc(-c3ccc(Br)cc3)[nH]n2)CC1	inactive
Cn1cccc1CN1C[C@@H](COc2ccncc2)[C@H](c2ccccn2)C1	13.3 µM (active)

SMILES	Potency
COCCNC(=O)c1nc(-c2ccc([S+](C)(=O)[O-])cc2)c2ccccn12	inactive
O=C(NC1CCCC1)c1ccc(OC2CCN(CCCC(F)(F)F)CC2)c(Cl)c1	9.44 µM (active)
CC1(CNc2ccccc2)COc2ccc(C(=O)NCc3cccc(F)c3)cc2N1 (configuration not stated)	inactive
O=C(c1ccccc1-c1ccccc1)N1CCC(c2ncc[nH]2)CC1	inactive
Cc1cccc(CNCc2ccccc2OCC(O)CN2CCSCC2)c1 (configuration not stated)	1.5 µM (active)
COc1ccccc1-c1nnc(C2CCN(C(=O)c3ccc(Cl)cc3)CC2)o1	inactive
NNC(=O)CN1C(=O)Nc2ccc(Br)cc2C1c1ccccc1 (configuration not stated)	inactive
O=C(CC(c1ccc(F)cc1)c1cn(Cc2ccccc2)c2ccc([N+](=O)[O-])cc12)N1CCOCC1 (configuration not stated)	9.44 µM (active)
Clc1ccc2c(NCc3ccccn3)ccnc2c1	2.11 µM (active)
CCC(=NC(CC)CO)C1=C(O)CC(C)(C)CC1=O (configuration not stated)	inactive
Clc1ccc2c(N3CCCC3)ccnc2c1	3.76 µM (active)
Cc1nn2c(c1-c1ccccc1-c1ccccc1)N(Cc1ccc(O)cc1)CCC2	0.485 µM (active)
CCOC(=O)C1CCN(Cc2cc(Cl)c3ccccc3c2O)CC1	1.88 µM (active)
O=C(CN1CCC(n2nnc3cc(F)ccc32)CC1)Nc1ccccc1N1CCOCC1	5.31 µM (active)
CN(Cc1ccc(-n2cccn2)cc1)CC1CCN(CCc2ccc(F)cc2)CC1	10.6 µM (active)
COc1ccccc1C(=O)N[C@H]1[C@H](O)[C@H](O)C[C@@H]1c1cccnc1	inactive
Cc1ccccc1-n1c(=O)/c(=C\c2ccco2)s/c1=C(/C#N)C(=O)Nc1ccccc1	5.31 µM (active)
O[C@@H]1CC(CNCc2cccc(Cl)c2)(COc2ccccc2)C[C@@H]1O (some centres not stated)	3.85 µM (active)
CCn1nc(C)cc1C(=O)N1Cc2cnn(Cc3ccc(F)cc3)c2C1	inactive
COc1ccc(CNC(=O)N[C@@H]2CN(c3ccncn3)C[C@H]2CN(C)C)cc1	inactive
CNC(=O)[C@@H]1CN(Cc2ccc(C#N)cc2)C[C@H]1COC	inactive
CC(C)c1noc(-c2cccn3c(CNC(=O)c4nccc5ccccc45)nnc23)n1	inactive
Cc1nc2cc(F)ccc2n1C1CCN(C(=O)c2c(F)cccc2F)CC1	5.96 µM (active)
